Where a name gives a salt, the structure may show the parent alone.
Tested on: MARIMO
Test: cell viability relative to vehicle control; higher = less cytotoxic
Settings: 10 µM; SRSF2 genotype: SRSF2 wt/wt
How it was run: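 Four leukaemia lines, as CRISPR-edited mutant clones and isogenic wild-type clones, were tested against Selleck bioactive, kinase and epigenetic probe libraries after removal of identity-inconsistent compounds. Cells were exposed to a single 10 µM dose for 48 h, and CellTiter-Glo luminescence was then read. Viability was calculated relative to the on-plate vehicle control.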

Row | Structure (SMILES) | cell viability [%]
1 | O=c1cc(N2CCOCC2)oc2c(-c3ccccc3)cccc12 | 64.8
2 | C[C@@H]1C(=O)O[C@H](C)[C@H]1C[C@@H](O)[C@](C)(O)[C@H]1CC[C@@]2(O)C3=CC(=O)[C@@H]4C[C@@H](O)[C@@H](O)C[C@]4(C)[C@H]3CC[C@]12C [Cyasterone] | 98.3
3 | CSCC[C@H](NC(=O)[C@H](CC(C)C)NC(=O)[C@H](Cc1c[nH]c2ccccc12)NC(=O)[C@H](CCC(N)=O)NC(=O)[C@@H](NC(=O)[C@H](Cc1ccccc1)NC(=O)[C@H](CC(=O)O)NC(=O)[C@H](CCC(N)=O)NC(=O)[C@H](C)NC(=O)[C@H](CCCNC(=N)N)NC(=O)[C@H](CCCNC(=N)N)NC(=O)[C@H](CO)NC(=O)[C@H](CC(=O)O)NC(=O)[C@H](CC(C)C)NC(=O)[C@H](Cc1ccc(O)cc1)NC(=O)[C@H](CCCCN)NC(=O)[C@H](CO)NC(=O)[C@H](Cc1ccc(O)cc1)NC(=O)[C@H](CC(=O)O)NC(=O)[C@H](CO)NC(=O)[C@@H](NC(=O)[C@H](Cc1ccccc1)NC(=O)[C@@H](NC(=O)CNC(=O)[C@H](CCC(N)=O)NC(=O)[C@H](CO)NC(=O)[C@@H](N)Cc1cnc[nH]1)[C@@H](C)O)[C@@H](C)O)C(C)C)C(=O)N[C@@H](CC(N)=O)C(=O)N[C@H](C(=O)O)[C@@H](C)O [Glucagon HCl] | 104
4 | CCc1ccc(Cc2ccc3c(c2)[C@]2(OC3)O[C@H](CO)[C@@H](O)[C@H](O)[C@H]2O)cc1 [Tofogliflozin(CSG 452)] | 88.5
5 | CCCCC(C)(O)C/C=C/[C@H]1[C@H](O)CC(=O)[C@@H]1CCCCCCC(=O)OC (mixture of isomers) [Misoprostol] | 79
6 | O=C(Nc1ccc(Br)cc1)c1ccc(Br)c(S(=O)(=O)NCc2ccccc2)c1 | 93.7
7 | CC[C@H]1OC(=O)[C@H](C)[C@@H](O[C@H]2C[C@@](C)(OC)[C@@H](O)[C@H](C)O2)[C@H](C)[C@@H](O[C@@H]2O[C@H](C)C[C@H](N(C)C)[C@H]2O)[C@](C)(O)C[C@@H](C)/C(=N\OCOCCOC)[C@H](C)[C@@H](O)[C@]1(C)O [Roxithromycin (Roxl-150)] | 105
8 | C=C1CC[C@H](O)C/C1=C/C=C1\CCC[C@]2(C)[C@@H]([C@H](C)/C=C/[C@H](C)C(C)C)CC[C@@H]12 [Vitamin D2 (Ergocalciferol)] | 104
9 | O=C(c1ccc(C(=O)N2CCC(N3CCCC3)CC2)c(Nc2ccccc2)c1)N1CCC(N2CCCC2)CC1 | 92.7
10 | OCc1ccc(-c2ccc(-c3ccc(CO)s3)o2)s1 | 66
11 | CCNC(=O)c1noc(-c2cc(C(C)C)c(O)cc2O)c1-c1ccc(CN2CCOCC2)cc1 [Luminespib (AUY-922, NVP-AUY922)] | 26
12 | O=C(c1ccc(Cl)cc1)N(Cc1ccccc1)C1CCCCC1 | 84.1
13 | COc1ccc2c3c1O[C@H]1C[C@@H](O)C=C[C@@]31CCN(C)C2 [Galanthamine] | 106
14 | CN1CCN(c2ccc3nc(-c4c(N)c5c(F)cccc5[nH]c4=O)[nH]c3c2)CC1 [Dovitinib (TKI-258, CHIR-258)] | 32.9
15 | COc1cc2nc(N3CCN(C(=O)C4CCCO4)CC3)nc(N)c2cc1OC (stereo not given) [Terazosin HCl Dihydrate] | 105
16 | CC[C@H](Nc1ncnc2[nH]cnc12)c1oc2ccccc2c(=O)c1-c1cccc(F)c1 [Tenalisib (RP6530)] | 100
17 | O=C(c1ccccc1)C(O)O [Phenylglyoxal hydrate] | 86.1
18 | O=c1c(O)c(-c2ccc(O)c(O)c2)oc2cc(O)cc(O)c12 [Quercetin (Sophoretin)] | 93.6
19 | CO[C@H]1/C=C/O[C@@]2(C)Oc3c(C)c(O)c4c(O)c(c5c(nc6cc(C)ccn65)c4c3C2=O)NC(=O)/C(C)=C\C=C\[C@H](C)[C@H](O)[C@@H](C)[C@@H](O)[C@@H](C)[C@H](OC(C)=O)[C@@H]1C [Rifaximin (Xifaxan)] | 107
20 | CC[C@@]1(O)C(=O)OCc2c1cc1n(c2=O)Cc2cc3c(CN(C)C)c(O)ccc3nc2-1 [Topotecan] | 3.84

Row | Structure (SMILES) | cell viability [%]
21 | C=C(C)[C@@H]1CC[C@]2(C(=O)O[C@@H]3O[C@H](CO[C@@H]4O[C@H](CO)[C@@H](O[C@@H]5O[C@@H](C)[C@H](O)[C@@H](O)[C@H]5O)[C@H](O)[C@H]4O)[C@@H](O)[C@H](O)[C@H]3O)CC[C@]3(C)[C@H](CC[C@@H]4[C@@]5(C)CC[C@H](O[C@@H]6OC[C@H](O)[C@H](O)[C@H]6O[C@@H]6O[C@@H](C)[C@H](O)[C@@H](O)[C@H]6O)[C@@](C)(CO)[C@@H]5CC[C@]43C)[C@@H]12 [Anemoside B4] | 110
22 | CN1CCN2c3ncccc3Cc3ccccc3C2C1 (stereo not given) [Mirtazapine (Remeron, Avanza)] | 96.8
23 | NCCCCCN [Cadaverine] | 101
24 | CCN1CCN(Cc2ccc(C(=O)Nc3ccc(C)c(Oc4ccc5c(c4)CC(=O)N5)c3)cc2C(F)(F)F)CC1 | 82.1
25 | O=C(O)c1cc(C(=O)O)c2c(n1)C(=O)C(=O)c1cc(C(=O)O)[nH]c1-2 [Pyrroloquinoline Quinone Disodium Salt] | 106
26 | CC(C)C(=O)Nc1ccc([N+](=O)[O-])c(C(F)(F)F)c1 [Flutamide (Eulexin)] | 92.3
27 | O=C(Cc1ccccc1)Nc1nnc(CCSCCc2nnc(NC(=O)Cc3ccccc3)s2)s1 | 72.4
28 | CCn1nc(C2CCN(C(=O)CCO)CC2)nc1-c1cnc(N)c(-c2nnc(C(C)(C)C)o2)n1 | 50.7
29 | OC[C@H]1O[C@@H](Oc2cc(O)cc(/C=C/c3ccc(O[C@@H]4O[C@H](CO)[C@@H](O)[C@H](O)[C@H]4O)cc3O)c2)[C@H](O)[C@@H](O)[C@@H]1O [Mulberroside A] | 101
30 | O=C(C[S+]([O-])Cc1ccco1)NC/C=C\COc1cc(CN2CCCCC2)ccn1 (stereo not given) [Lafutidine] | 104
31 | Cn1cc(CNCC2CCN(c3ncc(C(=O)NO)cn3)CC2)c2ccccc21 | 11.5
32 | NC(=O)c1ccc(I)c([N+](=O)[O-])c1 [Iniparib (BSI-201)] | 81.1
33 | COc1cc(C=O)ccc1OC(C)=O [Acetylvanillin] | 103
34 | C=CS(=O)(=O)NC1CCN(C(=O)CNc2cc(I)c(Cl)cc2OC)CC1 [K-Ras(G12C) inhibitor 9] | 81.1
35 | CN1CCN(C(=O)c2cc3cc(Cl)ccc3[nH]2)CC1 | 98.7
36 | OC[C@H]1O[C@H](OC[C@H]2O[C@H](O[C@]3(CO)O[C@H](CO)[C@@H](O)[C@@H]3O)[C@H](O)[C@@H](O)[C@@H]2O)[C@H](O)[C@@H](O)[C@H]1O [Raffinose] | 103
37 | Cc1cc(C)nc(O)n1.O=C(Nc1ccc([N+](=O)[O-])cc1)Nc1ccc([N+](=O)[O-])cc1 [Nicarbazin] | 106
38 | O=c1cc(-c2ccc(O)c(O)c2)oc2cc(O)c([C@@H]3O[C@H](CO)[C@@H](O)[C@H](O)[C@H]3O)c(O)c12 [Homoorientin] | 90
39 | Clc1ccc(C(Cn2ccnc2)OCc2ccc(Sc3ccccc3)cc2)c(Cl)c1 (stereo not given) [Fenticonazole nitrate] | 78
40 | O=c1cc(N2CCOCC2)oc2c(-c3ccc4c(c3)OCCO4)csc12 | 30.9

From the supplement of paper PMC10981050
